# Experimental data from PubChem BioAssay.
# Calls of active or inactive are those of the source. Unless noted, no rule for the calls is given here.
# Columns and labels:
# [1] = test system: Wnt5a (protein binding on small-molecule microarray); assay: small molecules binding Wnt5a protein – biophysical, small-molecule microarray, 635/667 nm fluorescence, primary screen (AID 1142); conditions: 635 nm fluorescence, higher = more signal;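 also: fluorescence read at 667 nm with signal to noise per printed feature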
# [2] = ATP-based viability of Huh7 replicon cells – cell-based, CellTiter-Glo luminescence, basal, 48 h, cytotoxicity control for HCV replication inhibitor project, primary screen (AID 1143); conditions: higher = more signal, called active from +8 up or from −8 down;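 also: Huh7 hepatoma cells carrying a hepatitis C replication reporter with no stimulus; test concentration not given here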
# [3] = Pseudomonas biofilm growth suppression – PAO1 strain, BacTiter-Glo luminescence, LB-PBS, primary screen (AID 1144); conditions: P. aeruginosa PAO1 biofilm, 12 h, higher = more signal
# [4] = basal CRE-LacZ reporter activity in PC12 – cell-based, unstimulated, primary screen (AID 1145); conditions: no forskolin, luminescence, 4.5 h, higher = more signal, called active from +8 up or from −8 down
# [5] = forskolin-driven CRE-LacZ activity in PC12 – cell-based, CRE-LacZ reporter, forskolin-stimulated, primary screen (AID 1146); conditions: luminescence, 4.5 h, higher = more signal, called active from +8 up or from −8 down;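 also: PC12 cells with 6xCRE LacZ reporter stimulated by forskolin 10 µM; beta-galactosidase reporter signal reflecting CREB driven transcription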
# [6] = target: Streptavidin (Streptomyces avidinii) (UniProt P22629); assay: compounds binding control protein streptavidin – biophysical, small-molecule microarray, 635/667 nm fluorescence, artefact control for SMM compound annotation, primary screen (AID 1147); conditions: higher = more signal;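 also: signal reflects streptavidin binding to arrayed compounds as a control protein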
# Streptavidin (Streptomyces avidinii), sequence (P22629 whole entry, looked up): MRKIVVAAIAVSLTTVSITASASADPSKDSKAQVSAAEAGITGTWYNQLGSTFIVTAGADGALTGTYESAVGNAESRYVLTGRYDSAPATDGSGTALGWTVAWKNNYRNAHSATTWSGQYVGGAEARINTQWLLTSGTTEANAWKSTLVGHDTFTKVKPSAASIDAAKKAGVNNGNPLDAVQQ
# [7] = probe aInhba binding on compound microarray – biochemical, small-molecule microarray, 635/667 nm fluorescence, primary screen (AID 1148); conditions: higher = more signal;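 also: score merges 667nm spot fluorescence with signal-to-noise for antibody binding to printed compounds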
# Torsin-1A (Homo sapiens) [8] = target: Torsin-1A (Homo sapiens) (UniProt O14656); assay: TOR1A wild-type binding on microarray – cell lysate, small-molecule microarray, lysate, 635/667 nm, primary screen (AID 1149); conditions: COS7 hTOR1A-WT lysate, 635 nm fluorescence, higher = more signal
# Torsin-1A (Homo sapiens), sequence (O14656 whole entry, looked up): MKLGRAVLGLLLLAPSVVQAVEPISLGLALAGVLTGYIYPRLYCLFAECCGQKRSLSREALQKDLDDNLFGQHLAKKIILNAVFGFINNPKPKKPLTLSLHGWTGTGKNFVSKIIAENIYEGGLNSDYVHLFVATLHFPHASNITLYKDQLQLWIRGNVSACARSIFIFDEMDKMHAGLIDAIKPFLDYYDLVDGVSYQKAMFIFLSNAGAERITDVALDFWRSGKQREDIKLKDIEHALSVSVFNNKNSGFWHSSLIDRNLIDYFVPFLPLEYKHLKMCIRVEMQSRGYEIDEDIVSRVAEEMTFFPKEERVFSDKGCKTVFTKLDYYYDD
# Torsin-1A (Homo sapiens) [9] = target: Torsin-1A (Homo sapiens) (UniProt O14656); assay: torsin A mutant lysate binding on microarrays – cell lysate, small-molecule microarray, COS7 lysate, 635/667 nm fluorescence, primary screen (AID 1150); conditions: COS7 hTOR1A mutant lysate, 635 nm fluorescence, higher = more signal;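 also: score pools 667 nm emission and signal to noise measuring lysate protein binding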
# [10] = test system: Sonic hedgehog protein (Shh); assay: Sonic hedgehog microarray binding compounds – biochemical, small-molecule microarray, 635/667 nm fluorescence, primary screen (AID 1151); conditions: 635 nm fluorescence, higher = more signal;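 also: Shh protein binding to compounds spotted on small-molecule microarray slides; score combines spot fluorescence intensity with signal-to-noise across triplicate slides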
SMILES,composite z-score [1],z-score [2],z-score [3],z-score [4],z-score [5],composite z-score [6],composite z-score [7],composite z-score (Torsin-1A (Homo sapiens) [8]),composite z-score (Torsin-1A (Homo sapiens) [9]),composite z-score [10]
COC(=O)[C@@]1(Cc2ccccc2)[C@H]2c3cc(C(=O)N(C)C)n(Cc4ccc(C)o4)c3C[C@H]2CN1C(=O)c1ccccc1,1.28,-4.01 (inactive),-0.142 (inactive),-0.185 (inactive),0.2 (inactive),2.31,1.44,0.125,0.751,0.406
O=C1C2C=CC(C(O)c3ccco3)N(Nc3ccccc3F)C2C(=O)N1c1ccccc1 (stereo not given),0.0072,0.761 (inactive),-0.853 (inactive),-0.136 (inactive),0.942 (inactive),0.99,0.0275,-0.615,-0.0102,0.155
CCCC[C@@H](O)C1=C(COC)C[C@H]2C(=O)N(C)C(=O)[C@H]2[C@H]1CO,0.0849,-1.61 (inactive),-1.55 (inactive),-0.0581 (inactive),-1.18 (inactive),0.45,-0.128,0.32,0.227,0.882
COC(=O)C/C=C/C[C@]1(O)C(=O)N(C)c2ccccc21,0.0325,-1.2 (inactive),-0.716 (inactive),1.04 (inactive),-1.55 (inactive),-0.373,-0.104,0.325,0.582,0.775
CCOC(=O)C=Cc1cccc(C)c1O,-0.0909,-4.73 (inactive),-1.02 (inactive),0.472 (inactive),-0.631 (inactive),-0.259,-0.0375,0.299,0.777,0.219
C[N+](C)(C)CCCCCCNC(=O)[C@@H]1C[C@@H]2C(=O)N3CCC[C@H]3C(=O)N2[C@@H]1c1ccc(O)cc1,0.311,0.143 (inactive),-0.573 (inactive),-0.663 (inactive),-0.62 (inactive),-0.31,-0.0762,1.25,1.15,2.12
CC(C)[Si](C#C[Si](C(C)C)(C(C)C)C(C)C)(O[C@H](c1ccccc1)c1cn(Cc2ccccc2)nn1)C(C)C,-0.0366,-0.071 (inactive),-1.32 (inactive),-0.752 (inactive),-0.166 (inactive),0.652,-0.016,0.412,0.107,0.558
C=C(COC)C(=O)CC[C@@H](OC(C)=O)c1cccc(OCCO)c1,-0.124,-0.3 (inactive),0.423 (inactive),3.3 (inactive),2.95 (inactive),-1.07,-0.128,0.672,-0.708,0.358
COC(=O)[C@@]1(Cc2ccc(F)cc2)[C@H]2c3cc(C(=O)N(C)C)n(CCc4ccc(OC)c(Br)c4)c3C[C@H]2CN1C(=O)c1ccccc1,1.88,-4.65 (inactive),0.167 (inactive),17.2 (active),124 (active),0.221,0.925,0.005,0.741,-1.09
C=CCC(OC(C)=O)[C@@H]1[C@@H](N(Cc2ccc(-c3cccc(C(F)(F)F)c3)o2)C(=O)c2ccc(-c3ccccc3)cc2)c2cc(OCCCO)ccc2N1C(=O)Cc1ccc2ccccc2c1 (stereo not given in full),-0.276,-0.165 (inactive),-0.184 (inactive),0.572 (inactive),0.368 (inactive),-0.368,-0.113,-1.21,-1.1,-0.0629
NCCCCCNC(=O)[C@H]1C[C@H]2C(=O)N3CCC[C@H]3C(=O)N2[C@H]1c1cccc(OCCO)c1,0.444,-0.0422 (inactive),0.294 (inactive),0.143 (inactive),-0.0024 (inactive),0.812,0.0792,1.05,0.264,0.148
CCCCC(=C=CC[C@H](O)c1ccc(OCCO)cc1)CCO,-0.0188,-1.08 (inactive),0.489 (inactive),2.57 (inactive),0.0098 (inactive),-0.209,-0.0451,0.678,1.58,0.011
CCOC(=O)C[C@H]1[C@H](OC(=O)c2ccc(C(=O)c3ccccc3)cc2)[C@@H](NC(=O)c2ccc3ccccc3n2)c2cc(OCCCO)ccc2N1C(=O)Cc1ccc(OC)cc1,-0.126,-0.124 (inactive),0.458 (inactive),-0.215 (inactive),-0.357 (inactive),0.982,-0.0521,-0.077,0.292,-0.381
CCCCNC(=O)c1ccc(C#CC(C)(C)C)c(OC(C)=O)c1,0.0744,-1.7 (inactive),-0.245 (inactive),1.78 (inactive),-0.512 (inactive),1.01,-0.21,0.121,0.686,0.804
CC(C)(C)OC(=O)COc1cccc(C(=O)CCN2CCOCC2)c1,-0.143,-1.13 (inactive),2.34 (inactive),0.416 (inactive),12.2 (active),-0.081,0.034,-1.01,-0.646,0.216
CCCCCC1=C2CNC(C)(C(=O)OC)C=C2C(C)C1=O (stereo not given),0.0456,-0.169 (inactive),0.18 (inactive),1.34 (inactive),1.76 (inactive),-0.162,0.0319,-0.92,-0.38,-0.134
CC(C)C(CO)N1C(=O)[C@@H]2C3C(=O)OCCC/C=C\[C@H]3OC23C=CCN(Cn2nnc4ccccc42)C(=O)[C@@H]13 (stereo not given in full),-0.665,-0.252 (inactive),0.0208 (inactive),-1.44 (inactive),-0.0111 (inactive),-1.23,-0.128,-1.7,-1.07,0.0683
Oc1ccc2cc[n+](Cc3cc4c(cc3Br)OCO4)cc2c1,-0.388,-0.501 (inactive),-0.23 (inactive),-0.788 (inactive),-0.639 (inactive),-0.909,-0.224,-0.896,-0.49,-0.598
O=C(O)[C@@H]1[C@@H]2C(=O)N(c3ccccc3)C(=O)[C@@H]2C[C@@H]1Sc1ccccc1,-0.129,0.739 (inactive),0.956 (inactive),0.379 (inactive),0.774 (inactive),-0.237,-0.389,-0.402,-1.03,-1.45
O=C1N(CCS(=O)(=O)c2ccccc2)c2ccccc2[C@H]2OC(c3ccc(OCCCO)cc3)=N[C@@]12Cc1ccccc1,0.636,-3.51 (inactive),0.582 (inactive),5.87 (inactive),-1.86 (inactive),0.274,0.397,1.08,1.07,1.74
CCCCCCCCCCC(O)C1C=CC2C(=O)N(c3ccccc3)C(=O)C2N1Nc1ccc(C#N)cc1 (stereo not given),0.525,-3.71 (inactive),-0.209 (inactive),-0.519 (inactive),0.407 (inactive),1.66,0.215,0.225,0.646,0.314
COc1ccc(C#Cc2ccc3c(c2)[C@]2(C(=O)N3)[C@H](c3ccc(O)cc3)N3[C@H](c4ccccc4)[C@H](c4ccccc4)OC(=O)[C@H]3[C@@H]2C(=O)Nc2nc3ccccc3s2)cc1,0.108,-1.62 (inactive),-0.52 (inactive),0.389 (inactive),-0.513 (inactive),1.02,0.0797,1.16,0.168,0.329
CCOC(=O)C1=CC[C@@H](c2ccccc2F)N(S(=O)(=O)c2ccc(C)cc2)[C@H]1c1ccccc1,0.483,-3.92 (inactive),0.0947 (inactive),0.827 (inactive),0.649 (inactive),0.872,-0.045,0.263,0.388,0.649
CC1=C2[C@@H](CCc3ccccc3)OB(O)C[C@@H]2[C@@H]2C(=O)N(C)C(=O)[C@@H]2C1,0.318,-0.239 (inactive),-0.294 (inactive),-0.866 (inactive),0.829 (inactive),-0.0498,-0.252,-0.126,0.355,0.464
COC(=O)c1c(CC[C@@H](CO)NC(=O)N[C@@H](C)Cn2cc(-c3ccccn3)nn2)oc(C(C)=O)c1C(=O)OC,0.182,-2.77 (inactive),-0.243 (inactive),1.21 (inactive),0.363 (inactive),-0.893,0.154,0.372,0.591,1.74
C=C(/C(=C/C[C@H](OC(C)=O)c1ccc(CO)o1)c1cnc2ccccc2c1)C(C)C,0.473,0.27 (inactive),-1.31 (inactive),-0.671 (inactive),0.647 (inactive),1.44,0.0528,1.27,0.269,1.65
C=CCNC(=O)[C@@H]1[C@H]2C(=O)O[C@H](c3ccccc3)[C@H](c3ccccc3)N2[C@H](c2ccccc2OCCO)[C@@]12C(=O)N(C(=O)OCCOC)c1ccc(C#CC3(O)CCCCCC3)cc12,0.238,-4.26 (inactive),-0.0868 (inactive),-1.02 (inactive),-0.965 (inactive),0.159,0.115,0.759,0.631,1.58
CC(C)[Si]1(C(C)C)OCc2cc(-c3ccc(-c4ccc(Cl)c(Cl)c4)o3)nc(-c3ccccc3)c21,-0.345,-0.243 (inactive),-0.543 (inactive),0.484 (inactive),-0.272 (inactive),-0.832,-0.295,-0.193,-1.15,-0.128
